From PubChem BioAssay AID504333 (National Center for Advancing Translational Sciences (NCATS), 2011)
Screen size: about 360,000 compounds; about 16,000 (4.4%) were called active. Not shown: some 9% with an inconclusive outcome. Calls come from the whole dose curve; as a rule, active = well fitted inhibition curve with a large enough effect; inconclusive = small, poorly fitted or top-dose-only effect; inactive = no such curve, though single readings can be large or run the other way. Many of the other results were omitted from the sample, so actives are more common in it than they were.

Each compound was assayed against Bromodomain adjacent to zinc finger domain protein 2B (Homo sapiens) (UniProt Q9UIF8) (assay: qHTS Assay for Inhibitors of BAZ2B). Details: AlphaScreen BAZ2B-H3K14Ac peptide displacement; series mostly up to 114 µM; activity change, negative = inhibition: at the top concentration.
Bromodomain adjacent to zinc finger domain protein 2B (Homo sapiens), sequence (Q9UIF8 whole entry, looked up, the tested form may be a part): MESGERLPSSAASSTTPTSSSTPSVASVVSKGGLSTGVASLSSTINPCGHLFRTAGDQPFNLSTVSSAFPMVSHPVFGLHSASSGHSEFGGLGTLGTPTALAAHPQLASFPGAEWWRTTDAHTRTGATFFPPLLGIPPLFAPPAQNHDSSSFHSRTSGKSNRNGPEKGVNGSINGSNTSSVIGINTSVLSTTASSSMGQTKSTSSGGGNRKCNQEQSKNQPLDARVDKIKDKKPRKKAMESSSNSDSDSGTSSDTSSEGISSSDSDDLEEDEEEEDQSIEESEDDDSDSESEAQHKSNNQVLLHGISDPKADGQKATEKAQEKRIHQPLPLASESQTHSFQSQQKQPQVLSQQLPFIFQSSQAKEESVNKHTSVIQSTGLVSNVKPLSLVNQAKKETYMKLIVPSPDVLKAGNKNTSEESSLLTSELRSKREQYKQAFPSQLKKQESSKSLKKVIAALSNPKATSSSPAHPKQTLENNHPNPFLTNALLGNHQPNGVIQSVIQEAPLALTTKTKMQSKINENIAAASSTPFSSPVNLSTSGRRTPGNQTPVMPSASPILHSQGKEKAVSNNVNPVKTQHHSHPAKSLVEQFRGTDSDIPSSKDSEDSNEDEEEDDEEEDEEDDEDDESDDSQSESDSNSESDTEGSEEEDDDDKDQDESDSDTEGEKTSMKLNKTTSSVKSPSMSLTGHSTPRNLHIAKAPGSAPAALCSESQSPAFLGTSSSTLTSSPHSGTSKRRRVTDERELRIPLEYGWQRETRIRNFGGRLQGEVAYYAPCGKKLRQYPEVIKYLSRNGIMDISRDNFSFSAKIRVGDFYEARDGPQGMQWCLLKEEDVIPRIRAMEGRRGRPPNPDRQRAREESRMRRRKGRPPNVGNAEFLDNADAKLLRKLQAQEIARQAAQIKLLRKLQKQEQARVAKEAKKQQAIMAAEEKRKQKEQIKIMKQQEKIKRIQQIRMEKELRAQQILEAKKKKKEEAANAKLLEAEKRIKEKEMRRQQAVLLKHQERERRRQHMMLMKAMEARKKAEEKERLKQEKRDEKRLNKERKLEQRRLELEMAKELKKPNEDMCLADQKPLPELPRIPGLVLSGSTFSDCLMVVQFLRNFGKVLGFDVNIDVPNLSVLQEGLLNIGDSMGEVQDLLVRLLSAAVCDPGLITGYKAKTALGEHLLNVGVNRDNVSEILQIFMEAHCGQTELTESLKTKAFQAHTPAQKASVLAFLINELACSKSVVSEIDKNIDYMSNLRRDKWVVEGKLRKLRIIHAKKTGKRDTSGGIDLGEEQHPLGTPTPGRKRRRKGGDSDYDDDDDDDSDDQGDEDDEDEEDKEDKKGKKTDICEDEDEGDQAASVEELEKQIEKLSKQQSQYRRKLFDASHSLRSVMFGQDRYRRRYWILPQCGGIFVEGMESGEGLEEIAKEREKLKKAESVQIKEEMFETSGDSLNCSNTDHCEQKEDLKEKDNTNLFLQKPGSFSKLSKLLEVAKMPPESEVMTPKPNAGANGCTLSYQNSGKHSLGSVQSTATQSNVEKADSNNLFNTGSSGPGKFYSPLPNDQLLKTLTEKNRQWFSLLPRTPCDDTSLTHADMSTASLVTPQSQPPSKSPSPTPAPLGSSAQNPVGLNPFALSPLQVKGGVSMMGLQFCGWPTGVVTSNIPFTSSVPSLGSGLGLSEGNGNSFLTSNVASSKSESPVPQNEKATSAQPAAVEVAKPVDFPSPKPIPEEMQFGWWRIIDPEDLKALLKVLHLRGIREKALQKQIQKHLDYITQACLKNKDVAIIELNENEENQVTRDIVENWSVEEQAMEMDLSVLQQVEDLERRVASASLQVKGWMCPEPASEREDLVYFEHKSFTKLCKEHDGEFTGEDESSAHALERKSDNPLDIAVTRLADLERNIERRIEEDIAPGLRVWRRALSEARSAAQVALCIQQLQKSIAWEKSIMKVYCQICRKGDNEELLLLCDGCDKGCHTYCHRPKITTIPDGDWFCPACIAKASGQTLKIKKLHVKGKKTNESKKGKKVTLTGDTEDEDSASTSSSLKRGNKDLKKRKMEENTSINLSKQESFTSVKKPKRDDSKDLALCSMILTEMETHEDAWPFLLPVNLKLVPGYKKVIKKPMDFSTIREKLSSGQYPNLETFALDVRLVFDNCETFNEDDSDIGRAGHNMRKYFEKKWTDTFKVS
From the text: BAZ2B (bromodomain adjacent to zinc finger domain, 2B) belongs to a family of ubiquitously expressed bromodomain containing proteins, which biological function has not yet been elucidated. […] The interaction of BAZ2B with ISWI mediated by the BAZ1 motif has recently been described. […] The protocol is based on the AlphaScreen (PerkinElmer) displacement assay developed by NCGC [5], but uses the peptide ligand Biot-H3K14Ac, a high affinity binding partner for BAZ2B, in an AlphaScreen format. Although AlphaScreen has significant advantages with its utility in a variety of epigenetic target assays, the primary screening data provided in this deposition should be used with caution due to the prevalence of screening artifacts. The top compound concentration tested was 110uM in this assay, which increases number of actives and potential artifacts. An AlphaScreen counterscreen is highly recommended to be run against any putative actives to eliminate non-specific artifacts. Alternatively, one can use other AlphaScreen assays in PubChem to filter out promiscuous hits. Eberharter, A. et al. ACF1 improves the effectiveness of nucleosome mobilization by ISWI through PHD-histone contacts. The EMBO journal 23, 4029-4039. 2004. PMID: 15457208 [2] Jones, M.H. et al. A novel family of bromodomain genes. Genomics 63, 40-45. 2000. PMID: 10662543 [3] Yasgar, et al. Compound Management for Quantitative High-Throughput Screening. JALA. 2008 Apr;13(2):79-89. PMID: 18496600 [4] Inglese, et al. Quantitative high-throughput screening: a titration-based approach that efficiently identifies biological activities in large chemical libraries. Proc Natl Acad Sci. 1;103(31):11473-8. 2006. PMID: 16864780 [5] Quinn et al. A chemiluminescence-based method for identification of histone lysine methyltransferase inhibitors. Mol Biosyst 6(5): 782-8. 2010. PMID: 20567762 [6] Baell,Holloway. New substructure filters for removal of pan assay interference compounds (PAINS) from screening libraries and for their exclusion in bioassays. J Med Chem. 53(7):2719-40. 2010. PMID: 20131845 NIH Molecular Libraries Probe Production Network [MLPCN] NIH Chemical Genomics Center [NCGC] Structural Genomics Consortium (SGC) NIH Grant: 5U54 MH084681-02
To each well of a 1,536w plate, 2ul of BAZ2B protein (final 50nM) and 1ul biotinylated histone peptide acetylated at Lys14 [b-H3(5-23)K14Ac] (final 50nM) were added in 1x PBS buffer, pH 7.4, containing 0.01% Tween-20, using a nanoliter dispenser. Formation of a protein-peptide complex proceeded at room temperature for 30 min. A Kalypsys pin-tool was employed to transfer 23 nL of library compound solution in DMSO to each well. Following a 30 min incubation of the protein-peptide complex with compounds at room temperature, a mixture of 40 ug/mL each streptavidin-coated donor and nickel chelate acceptor AlphaScreen beads (final 10 ug/mL) were added in a 1ul dispense for a final volume of 4ul. A brief centrifugation followed (1000rpm, 1 min) and were then incubated protected from the light for 20 min at room temperature. Plates were read on an EnVision multilabel plate reader using the 1,536 plate HTS AlphaScreen aperture (excitation time 80 ms, measurement time 240 ms).
% is set by controls: 0 for no effect and ±100 for the full control effect; potency is the fitted concentration of half-maximal effect.
Note: nearly all actives have a fitted effect of over 60% in size.

| Structure (SMILES) | activity change, negative = inhibition | Potency |
| --- | --- | --- |
| Oc1ccc2ccccc2c1N=Nc1nccs1 | – | 2 µM (active) |
| COc1ccc(-n2c(=O)c3c(c4cc(OC)ccc4n3C)n(Cc3cccc(C)c3)c2=O)cc1 | -4.31% (inactive) | – |
| N/C(=N\OC(=O)c1ccc([N+](=O)[O-])cc1)c1ccccn1 | -10.2% (inactive) | – |
| COc1cccc(C(=O)NCc2ccc3c(c2)CCN3C(=O)c2ccncc2)c1 | -2.83% (inactive) | – |
| Cc1ccc(C)c(CNC(=O)c2cc3ccccn3n2)c1 | 0.834% (inactive) | – |
| Oc1c(C(c2ccccn2)N2CCOCC2)ccc2cccnc12 (configuration not stated) | – | 3.16 µM (active) |
| Cc1ccc(C(=O)NNC(=O)c2cccs2)cc1 | 18.9% (inactive) | – |
| Cc1ccccc1CNC(=O)CCCn1nc(C)c2sc3ccccc3c2c1=O | -3.88% (inactive) | – |
| COc1ccc(CNC(=O)CCN2C(=O)c3ccccc3C2=O)cc1 | -3.11% (inactive) | – |
| COC(=O)C(=Nc1ccccc1)/C(C(=O)C(=O)N(C)c1ccccc1)=C(\O)c1ccc(Cl)cc1 | – | 50.1 µM (active) |
| Cc1cccc(OCCCC(=O)Nc2sc3c(c2C(N)=O)CCC(C)C3)c1 (configuration not stated) | -8.35% (inactive) | – |
| Cc1ccc(C(=O)Nc2ccc3c(c2)OCO3)cc1S(=O)(=O)N1CCCCC1 | -34.2% (inactive) | – |
| CCOc1ccc(NC(=O)c2c(NCc3cccc(OC)c3OC)sc3c2CCC3)cc1 | -1.31% (inactive) | – |
| Cc1c(Cl)cccc1NC(=O)C(=O)NCCc1csc2nc(-c3ccccc3F)nn12 | -7.32% (inactive) | – |
| O=C(COc1ccc(/C=N/NS(=O)(=O)c2ccccc2)cc1)NCCc1ccccc1 | -3.74% (inactive) | – |
| CCOC(=O)CCCNC(=O)COC(=O)/C=C/c1ccc2c(c1)OCO2 | -8.04% (inactive) | – |
| C#CCOCCOCCOCCNc1nc(N2CCN(C(=O)[C@H](CCCCN)n3cc(CCC(=O)O)nn3)CC2)nc(N2CCN(C(=O)[C@H](CCCCN)n3cc(CC(C)O)nn3)CC2)n1 (some centres not stated) | 3.58% (inactive) | – |
| COCCn1c(SCC(=O)c2cc(C)ccc2C)nc2cc(C(=O)NC3CCCC3)ccc2c1=O | -11.7% (inactive) | – |
| Cc1nnc(NC(=O)CSc2nccn2-c2cccc(C)c2C)s1 | -29.9% (inactive) | – |
| COc1ccccc1-n1c(-c2ccc(C)cc2)cn2c3c(=O)n(C)c(=O)n(C)c3nc12 | -25.8% (inactive) | – |
| O=C(NCc1cccc(CNC(=O)Nc2cccc(O)c2)c1)Nc1cccc(O)c1 | -18.9% (inactive) | – |
| Oc1c(Cl)cc(Cl)c(Cl)c1Cc1c(O)c(Cl)cc(Cl)c1Cl | – | 50.1 µM (active) |
| Cc1ccccc1Nc1nc(N)nc(CN2CCN(c3ccccn3)CC2)n1 | – | 50.1 µM (active) |
| CN(C)c1ccc(C(CNS(=O)(=O)c2cc(F)ccc2F)N2CCOCC2)cc1 (configuration not stated) | -25.9% (inactive) | – |
| CCn1c(SCC(=O)c2ccc3ccccc3c2)nnc1-c1cccs1 | -3.48% (inactive) | – |
| COc1ccc(-c2nc(CN3CCC(C(=O)NCCN(CC(C)C)CC(C)C)CC3)c(C)o2)cc1OC | -14.9% (inactive) | – |

| Structure (SMILES) | activity change, negative = inhibition | Potency |
| --- | --- | --- |
| CSc1nc(=O)c2c(n1C)NC(=O)CC2c1ccccc1OC(C)C (configuration not stated) | 0.682% (inactive) | – |
| CCn1cc(C(=O)OCC(=O)Nc2cc(C)cc(C)c2)c(=O)c2ccc(C)nc21 | 3.94% (inactive) | – |
| CCc1nn(CC(=O)Nc2cc(C)cc(C)c2)c(=O)c2cc3sccc3n12 | -3.37% (inactive) | – |
| CC(C)(C)NC(=O)C(=O)NN=C1CCCCCCC1 | -23.6% (inactive) | – |
| COc1cccc(Cn2c(SCc3ccc(C(=O)N4CCC(C)CC4)cc3)nc3ccncc32)c1 | – | 22.4 µM (active) |
| COC(=O)c1ccccc1NC(=O)C(Cc1ccccc1)N1Cc2ccccc2C1=O (configuration not stated) | -0.606% (inactive) | – |
| COc1c(Cl)cc(C(=O)N(Cc2ccccc2F)C2CCS(=O)(=O)C2)cc1Cl (configuration not stated) | -9.74% (inactive) | – |
| CC(C)(C)OC(=O)N/N=C/c1cn(-c2ccccc2)nc1-c1cccnc1 | 3.33% (inactive) | – |
| COc1cccc(C(=O)NC2=NC(c3ccc(N(C)C)cc3)CC(=O)N2)c1 (configuration not stated) | -14.6% (inactive) | – |
| Cc1ccc(C)c(Cn2c(C)c(CNCc3ccc(F)cc3)c(C(=O)O)c2C)c1 | -35% (inactive) | – |
| CC(=O)c1cc(C#N)c(N2CCCCC2)nc1C | – | 56.2 µM (active) |
| Cc1cc2[nH]ncc2cc1NC(=S)NC(=O)c1ccccc1 | -31.9% (inactive) | – |
| COc1ccccc1CN1CCCC(N2CCN(c3ccc(F)cc3)CC2)C1 (configuration not stated) | -2.71% (inactive) | – |
| COc1ccc(Cn2ccn(Cc3cccc(OC)c3)c(=O)c2=O)cc1 | -26.1% (inactive) | – |
| Cc1ccc(Cl)cc1NC(=O)Cc1ccc(-n2c(C)nc3cccnc32)cc1 | -5.91% (inactive) | – |
| CCN(CC)CCN(C(=O)c1ccc(S(=O)(=O)N2CCOCC2)cc1)c1nc2cc3c(cc2s1)OCCO3 | -27.1% (inactive) | – |
| CN1CCN(c2oc(-c3ccc(COc4ccc(Cl)cc4)o3)nc2C#N)CC1 | – | 25.1 µM (active) |
| O=S(=O)(NCc1ccccn1)c1ccc(F)cc1 | -2.51% (inactive) | – |
| O=C(Nc1cc2c3c(c1)C1CCCC1CN3CC1CCCC21)c1ccc([N+](=O)[O-])cc1 (configuration not stated) | – | 11.2 µM (active) |
| O=C(CN1CCCC1)N1CCN(c2ccccc2)CC1 | -2.41% (inactive) | – |
| Cc1ccc(OCCCC(=O)Nc2ccc(S(=O)(=O)Nc3cc(C)nc(C)n3)cc2)cc1 | -34.4% (inactive) | – |
| Cc1ccc(OCCCC(=O)N2CCOCC2)c(C)c1 | -3.15% (inactive) | – |
| COc1ccc(/C=C2/SC(=O)N(CCCCCC(=O)Nc3ccccc3C(=O)O)C2=S)cc1 | – | 56.2 µM (active) |
| CCCCCCn1nnc2sc(-c3ccccc3)cc2c1=O | 21.1% (inactive) | – |
| O=C(Nc1cccnc1)c1ccc(Cl)cc1[N+](=O)[O-] | -25.8% (inactive) | – |
| Cc1cc(NS(=O)(=O)c2ccc3oc(=O)c4ncn(C)c4c3c2)ccc1Br | 6.88% (inactive) | – |
